Assay results published in PubChem BioAssay (EPA / NIEHS).
Inconclusive results are not listed. A structure can be active in one record and inactive in another. Active and inactive are the calls of the source. The calls were made as follows: active = hit-call score of the fitted dose curve at least 0.9, where 1 is the maximum; inconclusive = response in the unintended direction; inactive = score below 0.9.

Test: TOX21_p53_BLA_p4_viability: Viability Assessment in the Tox21 HCT-116 p53 Agonism Beta-lactamase Assay, Phase 4 (AID 2283597);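 also: hits lower the luminescence signal meaning cytotoxicity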
Text: TOX21_p53_BLA_p4 is a cell-based, single-readout assay that uses HCT116, a human intestinal cell line, […] in a 1536-well plate.TOX21_p53_BLA_p4_viability is an assay readout measuring cellular ATP content and detected with CellTiter-Glo Luciferase-coupled ATP quantitation.TOX21_p53_BLA_p4_viability used a type of viability reporter where loss-of-signal activity can be used to understand changes in the cell viability. Furthermore, this assay endpoint can be referred to as a secondary readout, because this assay has produced multiple assay endpoints where this one serves a viability function. To generalize the intended target to other relatable targets, this assay endpoint is annotated to the cell cycle intended target family, where the subfamily is cytotoxicity.
Thawing Method: Place 14 mL of pre-warmed thaw medium into a 15 mL of conical tub. Remove the vial of cells to be thawed from liquid nitrogen and thaw rapidly by placing at 37C in a water bath with gentle agitation for 1-2 minutes. Decontaminate the vial by wiping with 70% ethanol before opening in a biological safety cabinet. Transfer the vial contents drop-wise into 14 mL of thaw medium in a sterile 15-mL conical tub. Centrifuge cells at 900 rpm for 4 minutes and resuspend in thaw medium. Transfer contents to the T75 tissue culture flask containing Thaw Medium and place flask in a humidified 37C/5% CO2 incubator. Switch to growth medium at first passage.Propagation Method: Aspirate medium, rinse once in DPBS, add 0.25% Trypsin/EDTA and swirl to coat the cell evenly. Add an equal volume of Growth Medium to inactivate Trypsin after 2-3 minutes incubation at 37C. Centrifuge cells at 900 rpm for 4 minutes and resuspend in growth medium. Cell should be passage or fed at least twice a week.Assay Protocol: Harvest cells from culture in growth medium and resuspend in assay medium. 2.2 Dispense 4000 cells/5 uL/well into 1536-well black/clear bottom plates using a Multidrop dispenser. After the cells were incubated at 37C for 5 hours, 23 nL of compounds dissolved in DMSO were transferred to the assay plate by a PinTool resulting in a 217-fold dilution. Incubate the plates for 16 hours at 37C, 5% CO2. Add 1 uL of 6X LiveBLAzer FRET B/G (CCF4-AM) Substrate Mixture to each well using a BioRAPTR dispenser and incubate the plates at room temperature for 2 hours. Measure fluorescence intensity at 460 and 530 nm emission and 405 nm excitation by an Envision detector. Data is expressed as the ratio of 460nm/530nm emissions. Add 4 uL of Cell-titer Glo to each well using BioRAPTR and incubate the plates at room temperature for […]. For cell viability readout that measures cytotoxicity, 4 ul/well of CellTiter-Glo reagent was added into the assay plates using a Flying Reagent Dispenser. After 30 min incubation at room temperature, the luminescence intensity in the plates was measured using a ViewLux plate reader.
In the case of CC(Oc1ccc(Oc2ncc(C(F)(F)F)cc2Cl)cc1)C(=O)O (stereo not given), the outcome is reported as “inactive”. With CN(C)CCc1c[nH]c2cccc(O)c12 the outcome was “inactive”. In the case of NCC(O)c1cccc(O)c1 (stereo not given), the outcome is reported as “inactive”. In the case of [H+].[H+].[Hg+2].[O-]B([O-])[O-].[c-]1ccccc1, the AC50 is reported as 8.43 µM (active). In the case of CC=C(CC)C(=O)NC(N)=O, the outcome is reported as “inactive”. In the case of CCCSc1cc(OC)c(CCN)cc1OC, the outcome is reported as “inactive”. With COc1ccc2c3c1O[C@H]1[C@H](O)CC[C@H]4[C@@H](C2)N(C)CC[C@@]341 the outcome was “inactive”. In the case of C[C@]12CCC(=O)C(O)=C1CC[C@@H]1[C@@H]2CC[C@]2(C)C(=O)CC[C@@H]12, the outcome is reported as “inactive”. With COC(=O)[C@@H]1[C@H]2CC[C@@H](C[C@H]1OC(=O)c1ccccc1)N2C the outcome was “inactive”. With CC(C)(C)NC[C@H](O)c1ccc(O)cc1Cl the outcome was “inactive”. With COc1cc(CCN)cc(OC)c1OC the outcome was “inactive”. For Nc1ccccc1Cl, the outcome was “inactive”. With CN the outcome was “inactive”. In the case of CCN(CC)C(=O)N[C@H]1C[C@@H]2c3cccc4[nH]cc(c34)C[C@H]2N(C)C1, the outcome is reported as “inactive”. With CC[C@H](OC(C)=O)C(C[C@H](C)NC)(c1ccccc1)c1ccccc1 the AC50 was 51.1 µM (active). For [O]=[Cd], the outcome was “inactive”. With c1ccc(P(c2ccccc2)c2ccccc2)cc1 the outcome was “inactive”. For C[C@]12CC[C@H]3[C@@H](CC=C4C[C@@H](O)CC[C@@]43C)[C@@H]1CC[C@@H]2O, the outcome was “inactive”. For O=C(O)C(Cl)Br (stereo not given), the outcome was “inactive”. For CC(=O)Nc1cc([As](=O)(O)O)ccc1O, the outcome was “inactive”. In the case of OC(O)C(Cl)(Cl)Cl, the outcome is reported as “inactive”. With O=C(O)COc1ccccc1 the outcome was “inactive”. With Nc1ccc([N+](=O)[O-])cc1N the outcome was “inactive”. In the case of O=C(N/N=C/c1ccc([N+](=O)[O-])o1)c1cc([N+](=O)[O-])cc([N+](=O)[O-])c1O, the AC50 is reported as 23 µM (active). For C[C@@H]1CC[C@H]2[C@@H](C)C(=O)O[C@@H]3O[C@@]4(C)CC[C@@H]1[C@]32OO4, the outcome was “inactive”. For CNC(C)Cc1ccc2c(c1)OCO2 (stereo not given), the outcome was “inactive”. In the case of O=NN1CCCCC1, the outcome is reported as “inactive”. In the case of ClCC1CO1 (stereo not given), the outcome is reported as “inactive”. With Clc1ccc(CSC(Cn2ccnc2)c2ccc(Cl)cc2Cl)cc1 (stereo not given) the outcome was “inactive”. In the case of CNC(=O)OCC[N+](C)(C)C, the outcome is reported as “inactive”. In the case of O=C1C=C2C=C[C@@H]3C[C@@]2(O1)[C@H]1CCCCN31, the outcome is reported as “inactive”. For F/C(COc1ccc2c(c1)[nH]c1ccccc12)=C1/CN2CCC1CC2, the AC50 was 27.3 µM (active). For N#CC(C#N)=Cc1cc(O)c(O)c(O)c1, the outcome was “inactive”. For O=C(O)c1cc(Cl)ccc1Cl, the outcome was “inactive”. In the case of CC(=O)OCC(=O)[C@H]1CC[C@H]2[C@@H]3CC[C@H]4C[C@H](O)CC[C@]4(C)[C@H]3C(=O)C[C@]12C, the outcome is reported as “inactive”. In the case of CN1C[C@H](C(=O)N[C@]2(C)O[C@@]3(O)[C@@H]4CCCN4C(=O)[C@H](Cc4ccccc4)N3C2=O)C=C2c3cccc4[nH]cc(c34)C[C@H]21, the AC50 is reported as 71.4 µM (active) and the outcome is reported as “inactive”. For CC[C@@H](CO)NC(=O)[C@@H]1C=C2c3cccc4[nH]cc(c34)C[C@H]2N(C)C1, the outcome was “inactive”. In the case of BrCCc1ccccc1, the outcome is reported as “inactive”. With CCCBr the outcome was “inactive”.
